Results filed as inconclusive are left out. Active and inactive are the calls of the source. Unless noted, the call rests on the fitted dose curve; in most records, active means well fitted curve in the direction sought with a large enough effect in the repeat runs; inconclusive means weak or mixed curves; inactive means no such curve, though single readings can be large; an effect the other way counts as inactive or inconclusive.
Tests used:
[1] = qHTS assay to identify small molecule agonists of the sonic hedgehog signaling (Shh) pathway - cell viability counter screen (AID 1259366); further: nearly all actives have a fitted effect of over 50% in size
Method in brief: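 Cytotoxicity counter screen: CellTiter-Fluor reagent added after 23 h compound exposure, then 1 h at 37C and fluorescence read. Cells were 3T3 Gli1-Luc, seeded 2,000 per well and dosed 4 h post-plating.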

[2] = qHTS assay to identify small molecule antagonists of the sonic hedgehog signaling (Shh) pathway - cell viability counter screen (AID 1259367); further: nearly all actives have a fitted effect of over 55% in size
Method in brief: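 NIH/3T3-derived Gli1-Luc reporter cells, 2,000/well, plated 4 hr before compound addition, then stimulated with conditioned medium for 24 hr at 37C. Viability measured in the same wells by CellTiter-Fluor fluorescence, reagent added at 23 hr for 1 hr.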

[3] = qHTS assay to identify small molecule agonists of the sonic hedgehog signaling (Shh) pathway (AID 1259368; calls by dose curve;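 further: NIH/3T3-derived 3T3Gli1-Luc cells carrying a stable Gli1-driven firefly luciferase reporter; series mostly up to about 92 µM; nearly all actives have a fitted effect of over 15% in size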)
Method in brief: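 Steps: seed 3T3 Gli1-Luc cells, incubate 4 hr at 37 C, pin-transfer compounds in DMSO alongside a positive control, incubate 24 hr, add luciferase detection reagent, wait 30 min at room temperature, read luminescence.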

[4] = qHTS assay to identify small molecule antagonists of the sonic hedgehog signaling (Shh) pathway (AID 1259369; calls by dose curve; further: nearly all actives have a fitted effect of over 45% in size)
Method in brief: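 Inhibition of Shh signalling is measured as reduced Gli1-response-element firefly luciferase output in an NIH/3T3-derived stable reporter clone stimulated with conditioned medium for 24hr.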

[5] = target: Estrogen receptor beta (Homo sapiens) (UniProt Q92731); assay: qHTS assay to identify small molecule agonists of the estrogen receptor beta (ER-beta) signaling pathway (AID 1259377; active means well fitted activation curve with a large enough effect in the signal ratio in the repeat runs, not every such curve was filed as active; the % refers to the signal ratio)
Method in brief: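 Ratiometric beta-lactamase FRET read-out came after 2 h substrate loading at room temperature. It followed 16 h compound treatment at 37C of GripTite HEK293T cells carrying a UAS-bla reporter, plated in 2% charcoal-stripped FBS medium.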

[6] = target: Estrogen receptor beta (Homo sapiens) (UniProt Q92731); assay: qHTS assay to identify small molecule antagonists of the estrogen receptor beta (ER-beta) signaling pathway (AID 1259378; active means well fitted inhibition curve with a large enough effect in the signal ratio in the repeat runs, not every such curve was filed as active; the % refers to the signal ratio)
Method in brief: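 ER-beta-UAS-bla HEK293T cells in 2% charcoal-stripped FBS medium treated with compound plus 1nM final 17-beta-estradiol for 16 hr at 37C. Beta-lactamase reporter read by FRET substrate fluorescence after 2 hours at room temperature.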

[7] = qHTS assay to identify small molecule agonists of the androgen receptor (AR) signaling pathway in the presence of an antagonist - cell viability counter screen (AID 1259379);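 further: MDA-kb2 human breast cancer cells carrying an MMTV luciferase reporter; series mostly up to about 92 µM; nearly all actives have a fitted effect of over 25% in size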
Method in brief: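 Fluorescence from CellTiter-Fluor, added after 15 hr and read 1 hr later, gave cell viability. Cells were MDA-kb2 exposed to compounds (15 concentrations) in the presence of 3.0uM nilutamide at 37C, 0% CO2.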

[8] = qHTS assay to identify small molecule agonists of the estrogen receptor beta (ER-beta) signaling pathway - cell viability counter screen (AID 1259380); further: nearly all actives have a fitted effect of over 30% in size
Method in brief: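 Same-well viability counter screen. Cells: ER-beta-UAS-bla HEK293T, plated 6 hr before compound, in 2% charcoal-stripped FBS. Compound exposure 16 hr, 37C; viability by CellTiter-Glo luminescence after 30 min at room temperature.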

[9] = target: Androgen receptor (Homo sapiens) (UniProt P10275); assay: qHTS assay to identify small molecule agonists of the androgen receptor (AR) signaling pathway in the presence of an antagonist (AID 1259381; calls by dose curve; further: nearly all actives have a fitted effect of over 15% in size)
Method in brief: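 Cells are MDA-kb2 (human breast carcinoma, MMTV-luc, AR/GR responsive). Nilutamide is present at 3.0uM final throughout; compounds are added at 15 concentrations and incubated 16hr at 37C before ONE-Glo luminescence detection.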

[10] = qHTS assay to identify small molecule antagonists of the estrogen receptor beta (ER-beta) signaling pathway - cell viability counter screen (AID 1259382); further: series mostly up to about 92 µM; nearly all actives have a fitted effect of over 55% in size
Method in brief: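 Following a 6 hr plating period, HEK293T cells carrying a UAS-driven beta-lactamase reporter under ER-beta control received compounds and 1nM E2 (final). After 16 hr at 37C and 2 hr substrate loading, CellTiter-Glo luminescence indicated viability.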
On the % scale 0 is the no-effect control and ±100 the full control effect.

Estrogen receptor beta (Homo sapiens), sequence (Q92731 whole entry, looked up): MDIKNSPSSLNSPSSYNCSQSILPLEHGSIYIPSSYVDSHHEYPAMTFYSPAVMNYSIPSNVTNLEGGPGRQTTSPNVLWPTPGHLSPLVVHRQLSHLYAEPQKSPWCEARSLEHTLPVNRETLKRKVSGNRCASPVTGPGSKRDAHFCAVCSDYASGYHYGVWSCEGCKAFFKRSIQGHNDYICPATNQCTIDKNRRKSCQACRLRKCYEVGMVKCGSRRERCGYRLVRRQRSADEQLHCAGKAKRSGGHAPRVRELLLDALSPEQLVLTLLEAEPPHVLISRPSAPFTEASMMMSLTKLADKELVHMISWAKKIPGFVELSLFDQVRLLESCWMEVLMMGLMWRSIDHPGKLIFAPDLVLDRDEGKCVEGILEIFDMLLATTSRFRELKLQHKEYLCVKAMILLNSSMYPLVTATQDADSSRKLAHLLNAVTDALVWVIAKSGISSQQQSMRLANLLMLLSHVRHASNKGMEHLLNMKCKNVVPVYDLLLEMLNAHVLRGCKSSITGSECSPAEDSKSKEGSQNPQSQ
Androgen receptor (Homo sapiens), sequence (P10275 whole entry, looked up): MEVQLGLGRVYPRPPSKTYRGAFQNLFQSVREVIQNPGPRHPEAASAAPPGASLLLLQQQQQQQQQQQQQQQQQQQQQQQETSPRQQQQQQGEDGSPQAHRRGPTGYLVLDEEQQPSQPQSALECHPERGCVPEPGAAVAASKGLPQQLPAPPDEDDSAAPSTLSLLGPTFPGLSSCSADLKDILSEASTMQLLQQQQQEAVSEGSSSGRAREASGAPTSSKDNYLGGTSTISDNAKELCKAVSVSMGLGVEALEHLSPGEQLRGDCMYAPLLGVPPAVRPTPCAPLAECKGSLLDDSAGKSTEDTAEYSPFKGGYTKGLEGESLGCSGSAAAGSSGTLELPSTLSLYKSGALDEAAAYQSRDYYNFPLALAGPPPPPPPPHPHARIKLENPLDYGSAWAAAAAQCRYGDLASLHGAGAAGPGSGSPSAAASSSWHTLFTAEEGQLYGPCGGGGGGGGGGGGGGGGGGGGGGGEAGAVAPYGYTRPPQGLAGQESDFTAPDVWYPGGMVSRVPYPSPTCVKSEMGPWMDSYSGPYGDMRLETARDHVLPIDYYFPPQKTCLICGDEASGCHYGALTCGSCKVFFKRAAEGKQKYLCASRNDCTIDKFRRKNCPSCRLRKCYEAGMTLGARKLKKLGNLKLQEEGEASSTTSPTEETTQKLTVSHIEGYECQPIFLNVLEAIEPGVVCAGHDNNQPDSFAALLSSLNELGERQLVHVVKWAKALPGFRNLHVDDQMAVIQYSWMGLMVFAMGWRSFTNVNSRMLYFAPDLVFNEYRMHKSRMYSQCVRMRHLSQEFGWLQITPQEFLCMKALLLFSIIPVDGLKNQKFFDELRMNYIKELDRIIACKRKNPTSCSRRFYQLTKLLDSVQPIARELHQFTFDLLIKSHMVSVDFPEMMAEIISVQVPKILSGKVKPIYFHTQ

Nc1ccc(S(=O)(=O)NC(=O)c2ccccc2)cc1
inactive: Potency [1] | Potency [2] | outcome [3] | Potency [4] | Potency [5] | outcome [6] | Potency [7] | outcome [8]

O=C1CC[C@H](C(=O)N2CCCCC2)N1
inactive: Potency [1] | Potency [2] | outcome [3] | Potency [4] | Potency [5] | outcome [6] | Potency [7]

Nc1ccnc(=O)[nH]1
inactive: Potency [1] | Potency [2] | outcome [3] | Potency [4] | Potency [5] | outcome [6] | Potency [7] | outcome [8] | outcome [9] | outcome [10]

O=S(=O)(O)c1cc(O)ccc1O
inactive: Potency [1] | Potency [2] | outcome [3] | Potency [4] | Potency [5] | outcome [6] | Potency [7] | outcome [8]

CCCC(C)CC (stereo not given)
inactive: Potency [1] | Potency [2] | outcome [3] | Potency [4] | Potency [5] | outcome [6] | Potency [7] | outcome [8] | outcome [10]

CCCCOC(=O)[C@@H](C)Oc1ccc(Oc2ccc(C(F)(F)F)cn2)cc1
inactive: Potency [1] | Potency [2] | outcome [3] | Potency [4] | Potency [5] | outcome [6] | Potency [7] | outcome [8] | outcome [10]

NC(=O)NNC(N)=O
inactive: Potency [1] | Potency [2] | outcome [3] | Potency [4] | Potency [5] | outcome [6] | Potency [7]

NCCc1ccn[nH]1
inactive: Potency [1] | Potency [2] | outcome [3] | Potency [4] | Potency [5] | outcome [6] | Potency [7] | outcome [8] | outcome [10]

O=c1[nH]c(=O)c2[nH]c(=O)[nH]c2[nH]1
inactive: viability change, negative = cytotoxic [1] -3.05% [at 8.39 µM] | viability change, negative = cytotoxic [2] 0.704% [at 8.39 µM] | activity change [3] 0.435% [at 8.39 µM] | activity change, negative = inhibition [4] 16.8% [at 8.39 µM] | activation [5] -1.14% [at 8.39 µM] | activity, negative = inhibition [6] 11.9% [at 8.39 µM] | activity change, negative = cytotoxicity [7] -1.23% [at 8.39 µM] | activity change, negative = cytotoxicity [8] 0.228% [at 8.39 µM]

CCCO
inactive: Potency [1] | Potency [2] | outcome [3] | Potency [4] | Potency [5] | outcome [6] | Potency [7] | outcome [8] | outcome [10]

COC(/C=C(\C)CCC=C(C)C)OC
inactive: Potency [1] | Potency [2] | outcome [3] | Potency [4] | Potency [5] | outcome [6] | Potency [7] | outcome [8] | outcome [10]

Cc1ccc(S(=O)(=O)NC(=O)NC2CCCCCCC2)cc1
inactive: Potency [1] | Potency [2] | outcome [3] | Potency [4] | Potency [5] | outcome [6] | Potency [7] | outcome [8] | outcome [10]

CC(C)c1ccccc1O
inactive: Potency [1] | Potency [2] | outcome [3] | Potency [4] | Potency [5] | outcome [6] | Potency [7] | outcome [8]

CC(=O)OC(C)c1ccccc1 (stereo not given)
inactive: Potency [1] | Potency [2] | outcome [3] | Potency [4] | Potency [5] | outcome [6] | Potency [7] | outcome [8]

O=C1OC(=O)c2ccccc21
inactive: Potency [1] | Potency [2] | outcome [3] | Potency [4] | Potency [5] | outcome [6] | Potency [7] | outcome [8] | outcome [10]

C=CCOc1cc(Cl)ccc1C(=O)NCCN(CC)CC
inactive: Potency [1] | Potency [2] | outcome [3] | Potency [4] | Potency [5] | outcome [6] | Potency [7] | outcome [8] | outcome [10]

CCOC(=O)C(C)(C)C
inactive: Potency [1] | Potency [2] | outcome [3] | Potency [4] | Potency [5] | outcome [6] | Potency [7] | outcome [8] | outcome [10]

CC1(N)CCC(C(C)(C)N)CC1 (stereo not given)
inactive: Potency [1] | Potency [2] | outcome [3] | Potency [4] | Potency [5] | outcome [6] | Potency [7] | outcome [8] | outcome [10]

O=C1NC2NC(=O)NC2N1 (stereo not given)
inactive: Potency [1] | Potency [2] | outcome [3] | Potency [4] | Potency [5] | outcome [6] | Potency [7]

COc1ccc(/C=N/NC(=O)c2ccncc2)cc1OC
inactive: Potency [1] | Potency [2] | outcome [3] | Potency [4] | Potency [5] | outcome [6] | Potency [7] | outcome [8] | outcome [9]

Cc1ccccc1OCC1CO1 (stereo not given)
inactive: Potency [1] | Potency [2] | outcome [3] | Potency [4] | Potency [5] | outcome [6] | Potency [7] | outcome [8] | outcome [10]

COc1ccc(OC)c(NC(=O)CC(C)=O)c1
inactive: Potency [1] | Potency [2] | outcome [3] | Potency [4] | Potency [5] | outcome [6] | Potency [7] | outcome [8] | outcome [10]

C1=CCC(c2ccccc2)CC1 (stereo not given)
inactive: Potency [1] | Potency [2] | outcome [3] | Potency [4] | Potency [5] | outcome [6] | Potency [7] | outcome [8] | outcome [10]

CC(C)(C)NCCO
inactive: Potency [1] | Potency [2] | outcome [3] | Potency [4] | Potency [5] | outcome [6] | Potency [7] | outcome [8] | outcome [10]

C=CCOc1c(Br)cc(Br)cc1Br
inactive: Potency [1] | Potency [2] | outcome [3] | Potency [4] | Potency [5] | outcome [6] | Potency [7] | outcome [8] | outcome [10]

Reference: PubChem BioAssay (Tox21)
